Data published in PubChem BioAssay (EPA / NIEHS).
Calls of active or inactive are those of the source. Rule for the calls: active = hit-call score of the fitted dose curve at least 0.9, where 1 is the maximum; inactive = score below 0.9.

What follows are molecules tested on Glutamate-cysteine ligase regulatory (GCLM), GCLM (gene 2730) (assay: LTEA_HepaRG_GCLM: Life Technologies and Expression Analysis (LTEA) Assay for Glutamate-cysteine ligase regulatory (GCLM) using HepaRG (AID 2283500)). Details: mRNA level, 48 h; actives raise or lower the signal.
Experimental: LTEA_HepaRG is a cell based, multiplexed-readout assay that uses HepaRG, a human liver cell line, with measurements taken at 48 hours after chemical dosing on a 96-well plate.LTEA_HepaRG_GCLM is one of 102 assay component(s) measured in the LTEA HepaRG cell culture assay. It is a marker of Cell proliferation, survival, death.Data from the assay component LTEA_HepaRG_GCLM was analyzed into 1 endpoint. This assay endpoint, LTEA_HepaRG_GCLM, was analyzed with bidirectional fitting relative to DMSO as the negative control and baseline of activity. Using a type of inducible reporter, measures of mRNA induction for gain or loss-of-signal activity can be used to understand regulation of transcription factor activity. To generalize the intended target to other relatable targets, this assay endpoint is annotated to the ligase intended target family, where the subfamily is C-N ligase.
A total of 1060 chemcials from the ToxCast library were tested in eight-point concentration-response experiments. Cell culture and cytotoxicity assays were conducted at Thermo Fisher Scientific's Custom Services facility (Madison, WI). A single lot of human HepaRG cells (Thermo Fisher Scientific, Frederick, MD) was used for the cell culture experiments. 96-well format collagen type I coated plates of human HepaRG cells were prepared using established methods. Briefly, cryopreserved HepaRG cells were thawed, plated at a density of approximately 100,000 cells/well in HepaRG Thaw, Plate, and General Purpose media (HPRG770, Thermo Fisher Scientific), and incubated for 48 hours. 0.5% DMSO was selected as vehicle control to balance the requisite need of DMSO in HepaRG cultures to maintain differentiation (for example, baseline metabolism, proportions of hepatocytes vs. cholangiocytes), while enabling further hepatic receptor pathway activation (for example, PXR and CAR) in response to chemical exposure. 48 hours after plating, the culture medium was replaced with HepaRG Serum-Free Incudtion Media. Cells were exposed to each test chemical in duplicate and maintained in CO2 incubators for another 48 hours. Chemical plates were thawed to room temperature and 200x concentrations of treatment groups were prepared. 8-point conentration-reponse curves were made with the highest exposure at 100 uM, followed by half-log dilutions, all in 0.5% DMSO. Each test plate contained variouse controls, induction positive controls (1mM phenobarbital), cytotoxicity positive controls ([…] aflatoxin B1), vehicle controls (0.5% DMSO), and total lysis controls (0.5% DMSO). Cell morphology images were taken using an Essen IncuCyte FLR automated microscope, with six 96-well plates imaged in about 24 minutes. Images were captured and exported and JPEG files. Spent culture media was transfered to black-well plates for the LDH assay, and remaining media was sorted at -80 C for later use. Cells were treated with RLT buffer and frozen until shipped for gene expression analysis. Total RNA was isolated from the cell suspension in 75 uL of Buffer RLT (Qiagen, Germantown, MD 20874) by Quintiles/Expression Analysis (Durham, NC) using a custom isolation procedure. Total RNA from each plate well was transferred to a preamplification plate. Fluidigm's 96.96 Dynamic ArrayTM (Fluidigm, Amsterdam, the Netherlands) technology was used for gene expression analyses by quantitative reverse transcription polymerase chain reaction (qRT-PCR, performed by Quintiles/Expression Analysis, Durham, NC)89. Standard TaqManTM Assays (Applied Biosystems/ThermoFisher Scientific, Foster City, CA) were used to assess the expression of 93 genes selected based on their selectivity and sensitivity to important hepatic receptors known to be modulated by environmental chemicals; importance in human hepatocyte functionality; and hepatotoxicity. […]

| Structure (SMILES) | outcome | AC50 |
| --- | --- | --- |
| CC(C)(C)c1ccc(O)cc1 | inactive |  |
| O=[N+]([O-])c1ccccc1 | inactive |  |
| Cc1ccc(N)cc1N | inactive |  |
| CCNc1nc(Cl)nc(NC(C)(C)C)n1 | inactive |  |
| CN(C)C(=O)Cl | inactive |  |
| Nc1ccc2ccccc2c1 | inactive |  |
| O=[N+]([O-])c1ccc(Cl)c(Cl)c1 | inactive |  |
| CCN(CC)c1ccccc1 | inactive |  |
| Cc1ccc(O)cc1C | inactive |  |
| c1nc[nH]n1 | inactive |  |
| CCOP(=S)(Oc1ccc([N+](=O)[O-])cc1)c1ccccc1 (stereo not given) | inactive |  |
| CSC(C)(C)C=NO | inactive |  |
| O=C(O)C(Cl)Cl | inactive |  |
| CCOS(=O)(=O)OCC | inactive |  |
| O=C(O)C1C(C(=O)O)C2(Cl)C(Cl)=C(Cl)C1(Cl)C2(Cl)Cl (stereo not given) | inactive |  |
| CCC1(c2ccccc2)C(=O)N=C(O)NC1=O (stereo not given) | inactive |  |
| CCC(C)(C)c1ccc(O)cc1 | inactive |  |
| CC(Cl)(Cl)C(=O)O | inactive |  |
| CCOP(=S)(OCC)SCSCC | inactive |  |
| Nc1ccc(Cl)cc1 | inactive |  |

| Structure (SMILES) | outcome | AC50 |
| --- | --- | --- |
| CCCCCCCc1ccc(O)cc1 | inactive |  |
| c1ccc(OP(Oc2ccccc2)Oc2ccccc2)cc1 | inactive |  |
| c1cc2c3c(cccc3c1)CC2 | inactive |  |
| CCOc1ccc(C(C)(C)COCc2cccc(Oc3ccccc3)c2)cc1 | inactive |  |
| c1ccc2c(c1)Nc1ccccc1S2 | inactive |  |
| [N-]=[N+]=[N-] |  | 95 µM (active) |
| CCCCN(CCCC)SN(C)C(=O)Oc1cccc2c1OC(C)(C)C2 | inactive |  |
| CC(Cc1ccc(OCC(=O)O)cc1)NCC(O)c1csc(C(F)(F)F)n1 (stereo not given) | inactive |  |
| CCCCN(CCCC)N=O | inactive |  |
| ClC1=C(Cl)C2(Cl)C3C(Cl)C(Cl)CC3C1(Cl)C2(Cl)Cl (stereo not given) |  | 50 µM (active) |
| Cc1cccc(N)c1 | inactive |  |
| CC(C)(C)OOC(C)(C)C | inactive |  |
| CCCN(CCC)c1c([N+](=O)[O-])cc(C(C)C)cc1[N+](=O)[O-] |  | 9.92 µM (active) |
| ClC(Cl)(Cl)c1ccccc1 | inactive |  |
| COCCOCCO | inactive |  |
| CCCCc1ccccc1 | inactive |  |
| Nc1cc2c3c(c1)C(c1ccccc1)=N[C@@H](NC(=O)c1cccnc1)C(=O)N3CC2 | inactive |  |
| O=P(Oc1ccccc1)(Oc1ccccc1)Oc1ccccc1 |  | 50 µM (active) |
| O=P1(N(CCCl)CCCl)NCCCO1 (stereo not given) | inactive |  |
| OCC1CO1 (stereo not given) | inactive |  |
